Inconclusive results are not listed. Calls of active or inactive are those of the source. Rule for the calls: active = hit-call score of the fitted dose curve at least 0.9, where 1 is the maximum; inconclusive = response in the unintended direction; inactive = score below 0.9.

The first test deals with Cellular tumor antigen p53 (Homo sapiens) (UniProt P04637). The test is described as follows: TOX21_p53_BLA_p5_ratio: Tox21 HCT-116 p53 Agonism Beta-lactamase Assay, Ratio, Phase 5 (AID 2283599). In a few lines: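 HCT-116 p53-bla cells (4000/well) plated 5 h, dosed with compound (217-fold DMSO dilution) for 16 h at 37 C; CCF4-AM substrate 2 h at room temperature. Activity is the 460/530 nm emission ratio (405 nm excitation), fitted in gain-of-signal direction versus DMSO.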
Chain of Cellular tumor antigen p53 (Homo sapiens) (P04637 whole entry, looked up): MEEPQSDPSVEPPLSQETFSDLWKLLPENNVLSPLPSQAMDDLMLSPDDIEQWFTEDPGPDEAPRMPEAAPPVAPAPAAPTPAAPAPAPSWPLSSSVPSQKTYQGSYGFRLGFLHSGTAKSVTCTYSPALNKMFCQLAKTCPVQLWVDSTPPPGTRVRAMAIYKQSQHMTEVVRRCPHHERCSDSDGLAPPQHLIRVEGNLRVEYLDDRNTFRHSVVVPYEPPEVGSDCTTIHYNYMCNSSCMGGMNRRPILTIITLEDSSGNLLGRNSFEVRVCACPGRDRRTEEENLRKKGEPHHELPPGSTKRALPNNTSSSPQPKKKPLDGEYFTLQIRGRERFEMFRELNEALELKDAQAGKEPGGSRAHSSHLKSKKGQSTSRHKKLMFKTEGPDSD
In the case of `c1ccc2nccnc2c1`, the outcome was inactive.
Still for that read-out and setting: the result for `CC(=O)NC(=O)c1ccccc1O` reads “inactive”; that for `C[C@@H]1CC[C@@]2(OC1)O[C@H]1C[C@H]3[C@@H]4CC[C@H]5C[C@@H](O)CC[C@]5(C)[C@H]4CC(=O)[C@]3(C)[C@H]1[C@@H]2C`, “inactive”.
Still for that read-out and setting: the result for `CCCn1c(=O)[nH]c(=O)c2[nH]cnc21` reads “inactive”; that for `C#CCN[C@@H]1CCc2ccccc21`, “inactive”; that for `CCCCCCCCCCCCCCCCCl`, “inactive”.
On the same count and under the same terms, as for `O=C1CC[C@H](C(=O)N2CCCCC2)N1`, the entry is “inactive”; as for `CCCn1cc[n+](C)c1C`, “inactive”.
For the compound `CN1CC(=O)N=C1N`, the outcome was inactive.
Same read-out and setting: the result for `c1cc2c3c(c1)ccc1cccc(c13)C2` reads “inactive”; that for `CCOC(=O)[C@H](CCc1ccccc1)N[C@@H](C)C(=O)N1CC2(C[C@H]1C(=O)O)SCCS2`, “inactive”.
Same read-out and setting: the result for `COc1cc(S(C)=O)ccc1-c1nc2ncccc2[nH]1` (stereo not drawn) reads “inactive”; that for `NS(=O)(=O)c1ccc(C(=O)O)cc1`, “inactive”; that for `CC(C)OC(=O)C(C(=O)OC(C)C)=C1SC=CS1`, “inactive”.

Tested on in the next test: not listed separately
The test is described as follows: TOX21_p53_BLA_p5_viability: Viability Assessment in the Tox21 HCT-116 p53 Agonism Beta-lactamase Assay, Phase 5 (AID 2283600). In outline:
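Compounds, pinned from DMSO at 217-fold dilution, were left on the cells for 16 h. The viability endpoint was ATP content measured by CellTiter-Glo luminescence, where falling signal reflects cytotoxicity.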
For `Cl/C(=C\n1cncn1)c1ccc(Cl)cc1Cl`, the call was inactive.
The same measure, in the same setting: as for `Cc1cc(NC(=O)C2=C(O)c3ccccc3S(=O)(=O)N2C)no1`, the entry is “inactive”; as for `COc1ccc(C=NNC(=O)c2ccncc2)c(C(=O)O)c1OC`, “inactive”.
As to `CC(C)CCC[C@@H](C)[C@H]1CC[C@H]2[C@@H]3CC[C@@H]4C[C@H](O)CC[C@]4(C)[C@H]3CC[C@]12C`, the result was inactive.
Still for that read-out and setting: the result for `CCc1ccc(CC)cc1` reads “inactive”; that for `CCn1ccnc1CC1COc2ccccc2O1` (stereo not drawn), “inactive”.
On the same count and under the same terms, the result for `O=C1NC(=O)[C@H]2[C@@H]1[C@@H]1C=C[C@H]2C1` reads “inactive”.
With `Nc1cccc([N+](=O)[O-])c1`, the compound was classed as inactive.
For the compound `CCC(CO)(CO)CO`, the compound was called inactive.
On the same count and under the same terms, as for `CCc1ccc(C(=O)C(C)CN2CCCCC2)cc1` (stereo not drawn), the entry is “inactive”.
In the case of `c1ccc2nccnc2c1`, the call was inactive.
For `CC(=O)NC(=O)c1ccccc1O`, the compound was called inactive.
Take `C[C@@H]1CC[C@@]2(OC1)O[C@H]1C[C@H]3[C@@H]4CC[C@H]5C[C@@H](O)CC[C@]5(C)[C@H]4CC(=O)[C@]3(C)[C@H]1[C@@H]2C`: the outcome was inactive.
On the same count and under the same terms, as for `CCCn1c(=O)[nH]c(=O)c2[nH]cnc21`, the entry is “inactive”; as for `CCCCCCCCCCCCCCCCCl`, “inactive”.
The same measure, in the same setting: as for `O=C1CC[C@H](C(=O)N2CCCCC2)N1`, the entry is “inactive”; as for `c1cc2c3c(c1)ccc1cccc(c13)C2`, “inactive”.
Still for that read-out and setting: the result for `COc1cc(S(C)=O)ccc1-c1nc2ncccc2[nH]1` (stereo not drawn) reads “inactive”; that for `NS(=O)(=O)c1ccc(C(=O)O)cc1`, “inactive”.

Values taken from PubChem BioAssay (EPA / NIEHS).
